M1 antag: antagonists of human M1 muscarinic receptor | 1.3% of 360,000 active | P11229 | CHO-K1 hM1, Fluo-8 calcium fluorescence, ACh EC80 antagonist | inhibition, % at 3 µM;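 active means percent inhibition above its own plate's cutoff, namely the mean of that plate's compound wells plus 3 SD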;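 further: peak over basal fluorescence ratio during 140 s after agonist addition; 0% = ACh EC80 plus DMSO and 100% = DMSO alone without agonist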
Target sequence (P11229 whole entry, looked up): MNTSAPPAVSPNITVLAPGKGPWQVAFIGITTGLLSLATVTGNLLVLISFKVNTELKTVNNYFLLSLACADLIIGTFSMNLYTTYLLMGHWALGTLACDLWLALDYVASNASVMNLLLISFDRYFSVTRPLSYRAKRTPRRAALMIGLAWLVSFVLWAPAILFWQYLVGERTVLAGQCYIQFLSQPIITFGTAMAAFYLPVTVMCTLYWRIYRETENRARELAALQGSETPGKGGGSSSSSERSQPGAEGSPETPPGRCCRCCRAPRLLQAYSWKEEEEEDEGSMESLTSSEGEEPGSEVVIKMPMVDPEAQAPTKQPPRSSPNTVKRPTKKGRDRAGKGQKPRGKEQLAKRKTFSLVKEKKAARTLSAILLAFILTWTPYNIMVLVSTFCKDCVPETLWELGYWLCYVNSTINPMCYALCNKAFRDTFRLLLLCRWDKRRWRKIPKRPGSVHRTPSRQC
M1 ag: human M1 muscarinic receptor agonism; P11229; activation, % at 3 µM; AID 588814; 0.33% of 360,000 active; CHO-K1 hM1, Fluo-8 calcium fluorescence, agonist mode; 0% DMSO, 100% acetylcholine EC100;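 active means activation above the run's mean compound activation plus 3 SD, cut at about 16% in these data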;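 further: peak over basal fluorescence ratio within a 140 s kinetic read after compound addition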
M1 PAM parental: nonselective activator or artifact in parental CHO-K1 calcium assay; activation, % at 3 µM; ATP EC20, Fluo-8 calcium fluorescence; 0% at ATP EC20, 100% at ATP max; 0.02% of 360,000 active;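 active means activation above the run cutoff, the mean activation of all test compounds plus 3 SD, cut at about 40% in these data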;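 further: peak over basal fluorescence ratio in a 140 s read after ATP addition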
CHO-K1 Ca antag: nonselective inhibitor or artifact in parental CHO-K1 cells; inhibition, % at 3 µM; ATP-induced calcium, Fluo-8 fluorescence; 0.6% of 360,000 active; AID 602250;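 active means inhibition above a per-plate cutoff, the plate's mean sample inhibition plus 3 SD, cut at about 24% in these data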;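 further: 0% = DMSO plus EC80 ATP and 100% = DMSO alone without ATP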
M1 ag parental: nonselective activator or artifact in parental CHO-K1 cells; Fluo-8 calcium fluorescence; scaled to maximal ATP response, vehicle zero; activation, % at 3 µM; 0.48% of 360,000 active; in the data active means activation above about 15%;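 further: untransfected CHO-K1 host cells lacking M1 receptor as counterscreen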
CHRM1 PAM: human CHRM1 positive allosteric modulation; CHO-K1 hM1, Fluo-8 calcium fluorescence, ACh EC20; 0% = ACh EC20, 100% = maximal ACh; activation, % at 3 µM; 0.088% of 360,000 active; AID 588819; in the data active means activation above about 19%, passing the limit was not always enough
The depositor's hits bear a star; . = no result shown. An excerpt weighted towards active compounds, which were near 2.4% of everything screened.

SMILES | M1 antag | M1 ag | M1 PAM parental | CHO-K1 Ca antag | M1 ag parental | CHRM1 PAM
Cn1c(=O)c2[nH]c(COc3ccc(C(C)(C)C)cc3)nc2n(C)c1=O | 38.9* | 4.0 | -0.2 | -4.8 | 13.6 | -14.4
CCN1CCN(c2nc(-c3ccc(F)cc3)cc(=O)[nH]2)CC1 | -8.4 | -2.1 | 14.5 | -6.0 | 0.5 | 9.7
C[C@H]1c2cccc(O)c2C(O)=C2C(=O)[C@]3(O)C(O)=C(C(N)=O)C(=O)[C@@H](N(C)C)[C@@H]3[C@@H](O)[C@@H]21 | -4.7 | 25.0* | -11.2 | 12.8 | 0.0 | -12.2
CCN(CC)CCNC(=O)C12CC3CC(CC(C3)C1)C2 | 8.8 | -5.8 | 14.2 | -2.5 | 0.1 | -5.2
CCOC(=O)C1CCCN(Cc2ccc(O)c(OC)c2)C1 (stereo unspecified) | 1.3 | 23.5* | 8.4 | -7.8 | 0.2 | -0.3
CCc1ccc(C(CNC(=O)c2ccc3c(=O)n(-c4ccccc4F)c(=S)[nH]c3c2)N(C)C)cc1 (stereo unspecified) | 37.4* | -5.3 | -3.2 | 3.7 | 2.3 | -18.6
COc1ccc(C2/C=C\CN(C(=O)C3CCCCC3)CC(=O)N2Cc2ccc(F)cc2)cc1 (stereo unspecified) | -3.6 | -1.2 | 10.0 | -8.7 | 0.0 | 7.0
Cc1noc(C)c1S(=O)(=O)Nc1c(C)n(C)n(-c2ccccc2)c1=O | 2.6 | -1.0 | -6.1 | 31.1* | -0.3 | 4.5
COc1cccc(CN2CCN(Cc3[nH]c4ccccc4c3C)CC2CCO)c1 (stereo unspecified) | -0.9 | -6.8 | -0.8 | -0.2 | 21.7* | 3.3
CCOC(=O)C1CCCN(C2CC(=O)N(c3ccc(NC(C)=O)cc3)C2=O)C1 (stereo unspecified) | 5.8 | 36.2* | 9.2 | 1.1 | 0.0 | -12.0
CCC(CO)Oc1cc(NC(=O)c2ccccc2C)c2ncn(C(C)C)c2c1 (stereo unspecified) | 0.3 | -10.7 | 16.8 | -8.5 | 2.1 | 8.0
CCN1CCC2(CC1)N=C(c1ccc(F)cc1)C(=S)N2C(=O)c1ccc(C(C)(C)C)cc1 | 100.5* | -14.9 | -6.9 | 8.1 | 0.6 | -28.4
CCOCCCNC(=O)Cc1ccc(Br)cc1 | -4.7 | -7.1 | 14.2 | -7.2 | 0.0 | 1.0
Nc1[nH]c(C(=O)c2ccccc2)c(-c2ccccc2Br)c1C(=O)c1ccccc1 | . | . | 42.1* | -22.2 | 1.4 | .
O=C(Nc1nc2ccccc2[nH]1)NC1CCCCC1 | -1.1 | 8.0 | -1.6 | 11.3 | 23.4* | 3.6
Cc1ccccc1N1CCN(CCCN2C(=O)CC(=C(c3ccccc3)c3ccccc3)C2=O)CC1 | 95.2* | -5.1 | 17.8 | -14.1 | -0.2 | -20.4
CCOC(=O)c1[nH]c2ccccc2c1NC(=S)Nc1ccccc1 | 2.1 | -5.9 | 11.4 | -3.4 | 0.0 | -1.3
COc1ccc(-n2c(COc3ccc(C)cc3)nnc2SCC(=O)O)cc1 | -13.4 | -0.2 | 28.5 | -16.2 | 0.5 | 15.3
C/C(=N\NC(=O)c1cccc(O)c1)c1cccc(NC(=O)c2ccc(F)cc2)c1 | -17.0 | 0.1 | 10.8 | -7.2 | 2.2 | 13.3
CC(=O)NCCc1ccc(S(=O)(=O)Nc2ccc(NC(=O)c3ccc(F)cc3)cc2)cc1 | -8.6 | 0.6 | -5.1 | -10.5 | 1.3 | 10.5
CC(C)CNC(=O)COC(=O)C1c2ccccc2Oc2ccccc21 | -12.9 | -4.8 | -9.2 | -5.1 | 0.6 | 13.2
O=C(CCCn1c(SCC(=O)NC2CCCCC2)nc2ccccc2c1=O)NCC1CCCO1 (stereo unspecified) | -8.6 | -2.2 | 4.5 | 5.6 | 0.2 | 5.0
O=C(O)c1c2c(nc3ccc(F)cc13)CCC2 | 0.0 | -0.3 | 5.0 | -16.0 | 0.1 | 2.1
CC(C)Cn1c(N)c(C(=O)COC(=O)c2cnc(Cl)c(Cl)c2)c(=O)n(C)c1=O | 23.2 | -2.8 | -5.1 | -7.9 | 11.7 | -9.7
COc1ccc(CCN(/C=C2\Sc3ccccc3C2=O)C(C)=O)cc1OC | -19.8 | 0.4 | -16.9 | -1.9 | 0.3 | 20.0
SMILES | M1 antag | M1 ag | M1 PAM parental | CHO-K1 Ca antag | M1 ag parental | CHRM1 PAM
CCCCC(=O)Nc1ccc2c(c1)nc(CCN1CCN(c3ccccn3)CC1)n2C | 73.8* | -8.7 | -14.5 | -2.7 | 0.6 | -29.5
COc1ccc(S(=O)(=O)NCCC(=O)OCc2cc(=O)oc3cc(C)ccc23)cc1[N+](=O)[O-] | 47.9* | -1.0 | -12.6 | 34.4* | 10.8 | -15.6
CCOc1ccccc1OCCCC(=O)N1CCN(S(=O)(=O)c2ccc(Cl)cc2)CC1 | 9.2 | -5.1 | 5.2 | -15.8 | 2.8 | 16.0
CC(C)(C)OC(=O)CNC(=O)c1[nH]cnc1C(=O)NCC(=O)OCc1ccccc1 | 35.0* | -2.3 | -11.9 | 15.3 | 9.6 | -15.7
O=C(Nc1cccc(Br)c1)Oc1cccc2cccnc12 | 43.5* | 0.3 | -7.5 | 22.5 | 6.7 | -23.1
O=C1CSc2ccc(S(=O)(=O)N3CCN(c4ccccc4F)CC3)cc2N1 | 4.3 | 0.1 | 14.7 | -11.0 | 3.6 | -2.6
COc1ccc(OC)c(NC(=O)CNC(=O)Cn2cnc3sc(C)cc3c2=O)c1 | -6.5 | -1.9 | 19.7 | -11.2 | 0.2 | 3.3
COc1ccc(C2OCC3(O)C(c4ccc(OC)c(OC)c4)OCC23)cc1OC (stereo unspecified) | 7.5 | -2.6 | -14.2 | 5.8 | 0.1 | -9.9
COc1cc(C2Nc3ccccc3C(=O)N2NS(C)(=O)=O)c([N+](=O)[O-])cc1OC (stereo unspecified) | -4.0 | -3.1 | 7.4 | -7.4 | -0.2 | 27.3*
COc1cccc(CN2CCSCC2)c1OC | 13.4 | -5.2 | -26.1 | 25.3* | -0.2 | -2.2
CCOC(=O)N1CCN(C2OC(=O)c3ccccc32)CC1 (stereo unspecified) | -19.1 | 25.1* | -0.9 | -3.0 | 0.0 | 2.1
COC(=O)c1[nH]c2cc(OC)ccc2c1NC(=O)CCN1CCN(c2ccccc2)CC1 | -4.0 | -3.9 | 5.4 | 3.9 | 1.4 | 7.4
O=S(=O)(c1ccc2c(c1)C(O)c1ccccc1CC2)C(F)(F)F (stereo unspecified) | 30.5* | -7.3 | -21.4 | 9.0 | 4.5 | -25.9
Cc1cccc(N2CCN(C(=O)c3oc4ccc(Br)cc4c3C)CC2)c1C | -4.0 | -4.0 | 13.1 | -10.3 | 0.0 | -0.2
COc1ccc(NC(=O)COc2coc(CN3CCc4ccccc4C3)cc2=O)cc1 | -7.5 | -5.8 | -1.5 | -4.8 | 0.1 | 3.2
O=C(NNC(=O)c1ccc(Cl)cc1Cl)c1ccc2ccccc2c1 | 0.8 | -1.7 | -18.8 | -2.2 | -0.5 | 1.2
COc1ccccc1CNCc1ccc(OC)c2ccccc12 | -1.3 | 1.1 | 5.2 | -6.4 | 5.2 | -1.4
O=C(CCC(F)(F)F)N1CCCC(CO)(CCc2ccccc2)C1 (stereo unspecified) | 11.3 | -3.5 | 1.9 | -6.5 | 0.8 | -9.6

Source: PubChem (The Scripps Research Institute Molecular Screening Center)
